# Measurements published in PubChem BioAssay (EPA / NIEHS).
# Calls of active or inactive are those of the source. Rule for the calls: active = hit-call score of the fitted dose curve at least 0.9, where 1 is the maximum; inactive = score below 0.9.
# Assay: CEETOX_H295R_OHPROG: CeeTox H295R High-throughput Steroidogenesis Assay for OH-Progesterone (OHPROG) (AID 2283435);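 for AC50: 17alpha-hydroxyprogesterone secreted into medium measured by HPLC-MS/MS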
# Settings: actives raise or lower the signal
# Procedure, shortened: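 H295R, 10 uM forskolin prestim 48 h; cmpd in 0.1% DMSO 48 h; medium MTBE-extracted, HPLC-MS/MS for OH-progesterone; 7-pt std curve; bidirectional fit vs DMSO; MTT viability, chemicals diluted until viability >/=70%.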
SMILES,AC50,outcome
CCN(CC)CCOc1ccc(C(=C(Cl)c2ccccc2)c2ccccc2)cc1,0.147 µM (active),–
CCC(C)N(C)C(=O)c1cc2ccccc2c(-c2ccccc2Cl)n1 (centres undefined),3.85 µM (active),–
O=C(O)CN(CC(=O)O)CC(=O)O,–,inactive
CCCCCCCCCC[N+](C)(C)[O-],31.7 µM (active),–
O=C1c2c(O)cccc2Cc2cccc(O)c21,66.3 µM (active),–
COc1ccc(C(=O)Nc2nc3ccccc3c(NCc3ccccc3)c2C#N)cc1,0.349 µM (active),–
S=c1[nH]c2ccccc2s1,73.1 µM (active),–
O=C(Oc1ccccc1)c1cccc(C(=O)Oc2ccccc2)c1,–,inactive
CC1=C(C)S(=O)(=O)CCS1(=O)=O,–,inactive
CC(COCC(C)OC(=O)c1ccccc1)OC(=O)c1ccccc1 (centres undefined),–,inactive
CCCCc1nc2cccnc2n1Cc1ccc(-c2ccccc2-c2nnn[nH]2)cc1,–,inactive
CC(=O)O[C@]1(C(C)=O)CC[C@H]2[C@@H]3C=C(Cl)C4=CC(=O)[C@@H]5C[C@@H]5[C@]4(C)[C@H]3CC[C@@]21C,3.63 µM (active),–
Oc1ccccc1O,–,inactive
O=C1OC(c2ccc(O)cc2)(c2ccc(O)cc2)c2ccccc21,1.77 µM (active),–

# Assay: CEETOX_H295R_ANDR: CeeTox H295R High-throughput Steroidogenesis Assay for Androstenedione (ANDR) (AID 2283436)
# Settings: actives raise or lower the signal
# Procedure, shortened: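 Read-out is androstenedione secreted into medium, measured by tandem mass spectrometry after liquid-liquid extraction. Cells were H295R, dosed for 48 h per modified OECD 456; activity fitted in both directions relative to DMSO.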
SMILES,AC50,outcome
CCN(CC)CCOc1ccc(C(=C(Cl)c2ccccc2)c2ccccc2)cc1,0.222 µM (active),–
CCC(C)N(C)C(=O)c1cc2ccccc2c(-c2ccccc2Cl)n1 (centres undefined),–,inactive
CCCCCCCCCC[N+](C)(C)[O-],17 µM (active),–
O=C(Oc1ccccc1)c1cccc(C(=O)Oc2ccccc2)c1,–,inactive
CC1=C(C)S(=O)(=O)CCS1(=O)=O,–,inactive
O=C1OC(c2ccc(O)cc2)(c2ccc(O)cc2)c2ccccc21,–,inactive

# Assay: CEETOX_H295R_CORTIC: CeeTox H295R High-throughput Steroidogenesis Assay for Corticosterone (CORTIC) (AID 2283437);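 note: corticosterone secreted into medium quantified by mass spectrometry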;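 for AC50: human H295R adrenal cells prestimulated with forskolin before chemical exposure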
# Settings: actives raise or lower the signal
# Procedure, shortened: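 Corticosterone secreted into medium is measured by reverse-phase HPLC with tandem MS following liquid-liquid extraction. Cells are forskolin-stimulated (10 uM, 48 h) before 48 h test exposure; activity fitted in both directions against DMSO.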
SMILES,AC50,outcome
CCN(CC)CCOc1ccc(C(=C(Cl)c2ccccc2)c2ccccc2)cc1,0.039 µM (active),–
O=C(O)CN(CC(=O)O)CC(=O)O,–,inactive
CCCCCCCCCC[N+](C)(C)[O-],–,inactive
O=C1c2c(O)cccc2Cc2cccc(O)c21,–,inactive
COc1ccc(C(=O)Nc2nc3ccccc3c(NCc3ccccc3)c2C#N)cc1,3.33 µM (active),–
S=c1[nH]c2ccccc2s1,–,inactive
O=C1NC(=O)C(c2ccccc2)(c2ccccc2)N1,10.4 µM (active),–
O=C(Oc1ccccc1)c1cccc(C(=O)Oc2ccccc2)c1,72.7 µM (active),–
CC1=C(C)S(=O)(=O)CCS1(=O)=O,–,inactive
CCCCc1nc2cccnc2n1Cc1ccc(-c2ccccc2-c2nnn[nH]2)cc1,–,inactive
Oc1ccccc1O,–,inactive

# Assay: CEETOX_H295R_CORTISOL: CeeTox H295R High-throughput Steroidogenesis Assay for Cortisol (AID 2283438);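 note: cortisol secreted into medium quantified by LC-MS/MS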
# Settings: actives raise or lower the signal
# Procedure, shortened: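 Forskolin 10 uM 48 h prestim → test cmpd in DMSO (0.1% final) 48 h → medium MTBE-extracted → LC-MS/MS cortisol vs 7-pt std curve. Gain/loss of signal fitted vs DMSO. MTT viability in same wells.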
SMILES,outcome,AC50
CCN(CC)CCOc1ccc(C(=C(Cl)c2ccccc2)c2ccccc2)cc1,inactive,–
O=C(O)CN(CC(=O)O)CC(=O)O,inactive,–
CCCCCCCCCC[N+](C)(C)[O-],inactive,–
O=C1c2c(O)cccc2Cc2cccc(O)c21,inactive,–
COc1ccc(C(=O)Nc2nc3ccccc3c(NCc3ccccc3)c2C#N)cc1,inactive,–
S=c1[nH]c2ccccc2s1,inactive,–
O=C1NC(=O)C(c2ccccc2)(c2ccccc2)N1,–,26.6 µM (active)
O=C(Oc1ccccc1)c1cccc(C(=O)Oc2ccccc2)c1,inactive,–
CC1=C(C)S(=O)(=O)CCS1(=O)=O,inactive,–
CC(COCC(C)OC(=O)c1ccccc1)OC(=O)c1ccccc1 (centres undefined),inactive,–
CCCCc1nc2cccnc2n1Cc1ccc(-c2ccccc2-c2nnn[nH]2)cc1,inactive,–

# Assay: CEETOX_H295R_DOC: CeeTox H295R High-throughput Steroidogenesis Assay for DOC (AID 2283439)
# Settings: actives raise or lower the signal
# Procedure, shortened: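 Readout: 11-deoxycorticosterone in culture medium by reverse-phase C18 HPLC with ESI+ tandem MS after MTBE extraction. Cells: H295R, forskolin-primed (10 uM, 48 h), chemical-treated 48 h; DMSO 0.1% final. Activity fitted bidirectionally versus DMSO.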
SMILES,AC50,outcome
CCN(CC)CCOc1ccc(C(=C(Cl)c2ccccc2)c2ccccc2)cc1,0.0456 µM (active),–
O=C(O)CN(CC(=O)O)CC(=O)O,–,inactive
CCCCCCCCCC[N+](C)(C)[O-],–,inactive
O=C1c2c(O)cccc2Cc2cccc(O)c21,–,inactive
COc1ccc(C(=O)Nc2nc3ccccc3c(NCc3ccccc3)c2C#N)cc1,3.01 µM (active),–
S=c1[nH]c2ccccc2s1,–,inactive
O=C1NC(=O)C(c2ccccc2)(c2ccccc2)N1,–,inactive
O=C(Oc1ccccc1)c1cccc(C(=O)Oc2ccccc2)c1,–,inactive
CC1=C(C)S(=O)(=O)CCS1(=O)=O,–,inactive
CC(COCC(C)OC(=O)c1ccccc1)OC(=O)c1ccccc1 (centres undefined),–,inactive
CCCCc1nc2cccnc2n1Cc1ccc(-c2ccccc2-c2nnn[nH]2)cc1,10.1 µM (active),–
Oc1ccccc1O,–,inactive

# Assay: CEETOX_H295R_ESTRADIOL: CeeTox H295R High-throughput Steroidogenesis Assay for Estradiol (AID 2283440);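 note: estradiol secreted into medium quantified by LC-MS/MS after dansyl derivatisation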
# Settings: actives raise or lower the signal
# Procedure, shortened: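 Estradiol in spent medium measured by LC-MS/MS after dansyl chloride derivatisation. Forskolin-primed (10 uM, 48 h) human adrenal H295R cells received test chemical 48 h at 0.1% DMSO; concentrations lowered until MTT viability >/=70%.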
row,SMILES,outcome
1,CCC(C)N(C)C(=O)c1cc2ccccc2c(-c2ccccc2Cl)n1 (centres undefined),inactive
2,CCCCCCCCCC[N+](C)(C)[O-],inactive
3,COc1ccc(C(=O)Nc2nc3ccccc3c(NCc3ccccc3)c2C#N)cc1,inactive
4,CC1=C(C)S(=O)(=O)CCS1(=O)=O,inactive
5,CCCCc1nc2cccnc2n1Cc1ccc(-c2ccccc2-c2nnn[nH]2)cc1,inactive

# Assay: CEETOX_H295R_ESTRONE: CeeTox H295R High-throughput Steroidogenesis Assay for Estrone (AID 2283441);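 note: estrone secreted into medium measured by LC-MS/MS after dansyl derivatization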
# Settings: actives raise or lower the signal
# Procedure, shortened: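 H295R cells prestimulated 48 h with 10 uM forskolin, then exposed 48 h to chemicals in 0.1% DMSO final; estrone in medium extracted with MTBE, dansyl-derivatized, quantified by HPLC-MS/MS; bidirectional fitting versus DMSO, viability by MTT.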
row,SMILES,outcome
1,CCC(C)N(C)C(=O)c1cc2ccccc2c(-c2ccccc2Cl)n1 (centres undefined),inactive
2,CCCCCCCCCC[N+](C)(C)[O-],inactive
3,COc1ccc(C(=O)Nc2nc3ccccc3c(NCc3ccccc3)c2C#N)cc1,inactive
4,CC1=C(C)S(=O)(=O)CCS1(=O)=O,inactive
5,CCCCc1nc2cccnc2n1Cc1ccc(-c2ccccc2-c2nnn[nH]2)cc1,inactive
